Each structure is given as a SMILES string. Values without a mark were called inactive. Inconclusive results are not listed. The source made the active and inactive calls. Unless noted, the call rests on the fitted dose curve; in most records, active means well fitted curve in the direction sought with a large enough effect in the repeat runs; inconclusive means weak or mixed curves; inactive means no such curve, though single readings can be large; an effect the other way counts as inactive or inconclusive.

Test [1] can be described thus: qHTS assay to identify small molecule agonists of the sonic hedgehog signaling (Shh) pathway (AID 1259368; calls by dose curve;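 further: NIH/3T3-derived 3T3Gli1-Luc cells carrying a stable Gli1-driven firefly luciferase reporter; series mostly up to about 92 µM; nearly all actives have a fitted effect of over 15% in size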). The method, boiled down:
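Luminescence was read after 30 min at room temperature with luciferase reagent. Before that, 3T3Gli1-Luc cells (NIH/3T3 clone, stable Gli1-Luc reporter; 2,000/well) were exposed to compounds for 24 hr at 37C, 5% CO2, compounds being added 4 hr post-plating.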

Test [2] concerns the target Estrogen receptor beta (Homo sapiens) (UniProt Q92731). Description: qHTS assay to identify small molecule agonists of the estrogen receptor beta (ER-beta) signaling pathway (AID 1259377; active means well fitted activation curve with a large enough effect in the signal ratio in the repeat runs, not every such curve was filed as active; the % refers to the signal ratio). The method, boiled down:
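A UAS-controlled beta-lactamase reporter in ER-beta-UAS-bla HEK293T cells reports receptor activation. Compounds act for 16 hr at 37C in 2% charcoal-stripped serum, and a FRET substrate is read by fluorescence after 2 hours.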

Test [3] has the same target. Description: qHTS assay to identify small molecule antagonists of the estrogen receptor beta (ER-beta) signaling pathway (AID 1259378; active means well fitted inhibition curve with a large enough effect in the signal ratio in the repeat runs, not every such curve was filed as active; the % refers to the signal ratio; further: potency means the concentration at half of the fitted maximal effect). The essentials:
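ER-beta-UAS-bla HEK293T cells in 2% charcoal-stripped FBS medium treated with compound plus 1nM final 17-beta-estradiol for 16 hr at 37C. Beta-lactamase reporter read by FRET substrate fluorescence after 2 hours at room temperature.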

Test [4] in a line: qHTS assay to identify small molecule agonists of the androgen receptor (AR) signaling pathway in the presence of an antagonist - cell viability counter screen (AID 1259379).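 Further: MDA-kb2 human breast cancer cells carrying an MMTV luciferase reporter; series mostly up to about 92 µM; nearly all actives have a fitted effect of over 25% in size.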 The essentials:
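Cytotoxicity counter-screen run in the same wells as the nilutamide-challenged (3.0 µM final) AR agonist assay in MDA-kb2 cells. Compounds tested at 15 concentrations for 16 h, 37 °C without CO2; CellTiter-Fluor fluorescence read.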

Test [5] is described as follows: qHTS assay to identify small molecule agonists of the estrogen receptor beta (ER-beta) signaling pathway - cell viability counter screen (AID 1259380). Further: nearly all actives have a fitted effect of over 30% in size. The essentials: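 Cell viability counter screen: CellTiter-Glo luminescence (30 min, room temperature) measured in the same wells as the beta-lactamase readout, after 16 hr compound exposure at 37C of ER-beta-bla HEK293T cells in 2% charcoal-stripped FBS medium.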

Test [6] in a line: qHTS assay to identify small molecule antagonists of the estrogen receptor beta (ER-beta) signaling pathway - cell viability counter screen (AID 1259382). Further: series mostly up to about 92 µM; nearly all actives have a fitted effect of over 55% in size. The method, boiled down:
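Cytotoxicity was measured in the same wells by CellTiter-Glo luminescence after 30 min at room temperature. Cells were ER-beta-bla HEK293T in charcoal-stripped serum, given compound together with 1 nM E2 and incubated 16 h at 37C.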

A short description of test [7]: qHTS assay to identify small molecule agonists or antagonists of the thyroid stimulating hormone receptor (TSHR) signaling pathway - wild type cell line counter screen (AID 1259384; calls by dose curve). The essentials: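 Wild-type Hek293 cells, 800/well, 18 h at 37C, then compound with Ro20-1724 for 30 min RT. cAMP by HTRF (cAMP-d2/anti-cAMP cryptate), 1 h RT, fluorescence read. 15 concentrations, triplicates.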

For test [8], the target named is Thyrotropin receptor (Homo sapiens) (UniProt P16473). Description: qHTS assay to identify small molecule antagonists of the thyroid stimulating hormone receptor (TSHR) signaling pathway (AID 1259385; calls by dose curve; further: nearly all actives have a fitted effect of over 20% in size). The essentials:
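TSHR-HEK293 cells (800/well) plated 18 h, then compounds with Ro20-1724 and TSH at 1.5 ng/mL final, 30 min at room temperature. cAMP quantified by HTRF (cAMP-d2/anti-cAMP-cryptate, 1 h); 15 concentrations in triplicate.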

Test [9] in a line: qHTS assay to identify small molecule agonists of the estrogen receptor alpha (ER-alpha) signaling pathway in the presence of an antagonist - cell viability counter screen (AID 1259386). Further: series mostly up to about 92 µM; nearly all actives have a fitted effect of over 30% in size. The essentials:
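Compounds tested at 15 concentrations for 22 h at 37C alongside 10.0nM (final) ICI-182,780 antagonist, in VM7Luc4E2 cells grown in phenol red-free, charcoal-stripped medium. Viability read by CellTiter-Fluor fluorescence after 1 h reagent incubation.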

Test [10] can be described thus: qHTS assay to identify small molecule antagonists of the progesterone receptor (PR) signaling pathway - cell viability counter screen (AID 1346798). Further: series mostly up to about 92 µM; nearly all actives have a fitted effect of over 50% in size. The method, boiled down:
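Same-well multiplex: after 16 hr at 37C with compound and R5020 stimulation, HEK293T cells carrying a UAS-bla reporter received LiveBLAzer substrate (2 hr RT), then CellTiter-Glo (30 min RT) for luminescent viability.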

Test [11] in a line: qHTS assay to identify small molecule agonists of the progesterone receptor (PR) signaling pathway - cell viability counter screen (AID 1346799; calls by dose curve; further: nearly all actives have a fitted effect of over 45% in size). The essentials:
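Counter screen for cytotoxicity: compound-treated PR-UAS-bla HEK293T cells (16 hr, 37C, 5% CO2) were assayed with CellTiter-Glo, luminescence measured after 30 min at room temperature.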

Test [12] can be described thus: qHTS assay to identify small molecule antagonists of the TGF-beta/Smad signaling pathway - cell viability counter screen (AID 1346824). Further: nearly all actives have a fitted effect of over 50% in size. The essentials:
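SBE-bla HEK 293T cells, incubated overnight, then compound plus 0.25 ng/mL TGF-beta1 (stock added) for 5 hr at 37 C. Viability was read in the same wells by CellTiter-Glo luminescence after 30 min at room temperature.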

Test [13] in a line: qHTS assay to identify small molecule agonists of the TGF-beta/Smad signaling pathway (AID 1346859; active means well fitted activation curve with a large enough effect in the signal ratio in the repeat runs, not every such curve was filed as active; the % refers to the signal ratio; further: series mostly up to about 77 µM). The essentials:
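Smad-responsive beta-lactamase reporter cells (HEK 293T) received compounds from DMSO stocks after overnight attachment, were incubated 5 hr, then treated 2 hr with FRET substrate before dual-emission fluorescence measurement (405 nm excitation).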

Test [14] deals with Thyrotropin-releasing hormone receptor (Homo sapiens) (UniProt P34981). Briefly: qHTS assay to identify small molecule antagonists of the thyrotropin-releasing hormone receptor (TRHR) signaling pathway (AID 1346877; active means well fitted inhibition curve with a large enough effect in the repeat runs, not every such curve was filed as active; further: series mostly up to about 51 µM). The method, boiled down: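 Antagonist mode: after a 5 min room-temperature compound exposure, cells were stimulated with 1 nM (final) TRH. Dye-loaded TRHR-HEK293 cells were used, and calcium-dependent fluorescence was followed for 3 min, with 15-point titrations run in triplicate.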
Thyrotropin-releasing hormone receptor (Homo sapiens), sequence (P34981 whole entry, looked up): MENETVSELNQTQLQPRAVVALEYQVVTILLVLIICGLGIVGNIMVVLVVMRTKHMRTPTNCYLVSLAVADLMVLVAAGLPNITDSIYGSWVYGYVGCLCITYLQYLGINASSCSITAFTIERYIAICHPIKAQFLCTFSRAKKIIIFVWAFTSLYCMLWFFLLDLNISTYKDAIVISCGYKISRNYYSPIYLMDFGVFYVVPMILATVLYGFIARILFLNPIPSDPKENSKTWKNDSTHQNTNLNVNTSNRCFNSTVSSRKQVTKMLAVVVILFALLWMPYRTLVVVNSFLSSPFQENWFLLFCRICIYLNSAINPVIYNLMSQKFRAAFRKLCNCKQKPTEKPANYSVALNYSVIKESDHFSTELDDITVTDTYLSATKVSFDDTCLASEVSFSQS

The target in test [15] is Estrogen receptor (Homo sapiens) (UniProt P03372). Description: qHTS assay to identify small molecule agonists of the estrogen receptor alpha (ER-alpha) signaling pathway in the presence of an antagonist (AID 1259383; calls by dose curve; further: top concentration of the series differs between compounds; nearly all actives have a fitted effect of over 15% in size). The method, boiled down: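 Agonist-mode confirmation run in the presence of 10.0nM (final) ICI-182,780 antagonist. The reporter was ERE-driven luciferase in VM7Luc4E2 cells, grown in charcoal-stripped serum. Cells were exposed to 15-concentration compound series for 22hr, then ONE-Glo luminescence was read.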
Estrogen receptor (Homo sapiens), sequence (P03372 whole entry, looked up): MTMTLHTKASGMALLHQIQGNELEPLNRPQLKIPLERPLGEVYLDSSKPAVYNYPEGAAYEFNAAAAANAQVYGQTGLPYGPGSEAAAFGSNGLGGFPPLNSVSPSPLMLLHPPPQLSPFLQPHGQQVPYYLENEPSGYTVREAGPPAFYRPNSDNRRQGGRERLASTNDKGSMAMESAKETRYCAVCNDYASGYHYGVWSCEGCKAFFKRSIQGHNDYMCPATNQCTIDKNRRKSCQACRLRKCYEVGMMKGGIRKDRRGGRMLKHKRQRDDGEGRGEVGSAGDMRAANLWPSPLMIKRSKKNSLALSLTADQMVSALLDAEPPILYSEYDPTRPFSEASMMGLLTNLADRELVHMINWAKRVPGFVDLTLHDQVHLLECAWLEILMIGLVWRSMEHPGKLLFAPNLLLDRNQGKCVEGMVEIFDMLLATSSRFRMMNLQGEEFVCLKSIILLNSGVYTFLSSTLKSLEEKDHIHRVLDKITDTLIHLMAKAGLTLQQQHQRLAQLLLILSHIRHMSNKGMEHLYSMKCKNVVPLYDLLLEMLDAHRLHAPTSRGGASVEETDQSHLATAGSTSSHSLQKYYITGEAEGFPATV

Test [16] addresses Progesterone receptor (Homo sapiens) (UniProt P06401). Description: qHTS assay to identify small molecule agonists of the progesterone receptor (PR) signaling pathway (AID 1346784; calls by dose curve; further: nearly all actives have a fitted effect of over 30% in size). The method, boiled down:
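Agonist mode, quantitative HTS format in a HEK 293T line expressing a UAS-controlled beta-lactamase reporter; 16 hr compound exposure at 37C in 2% charcoal-stripped FBS, then LiveBLAzer B/G FRET fluorescence.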

Test [17] shares this target. Briefly: qHTS assay to identify small molecule antagonists of the progesterone receptor (PR) signaling pathway (AID 1346795; active means well fitted inhibition curve with a large enough effect in the signal ratio in the repeat runs, not every such curve was filed as active; the % refers to the signal ratio). The essentials:
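HEK293T PR-UAS-bla reporter cells in charcoal-stripped serum (2%) received compound after a 6 hr settling period, followed by R5020 agonist at 1 nM final; 16 hr incubation preceded the FRET substrate step and fluorescence measurement.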

Test [18] is described as follows: qHTS assay to identify small molecule agonists of the TGF-beta/Smad signaling pathway - cell viability counter screen (AID 1346829). Further: top concentration of the series differs between compounds; nearly all actives have a fitted effect of over 45% in size. The essentials:
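CellTiter-Glo luminescence readout; SBE-bla HEK 293T cells, overnight plating, compound 5 hr at 37 C/5% CO2, then bla substrate 2 hr RT, then CellTiter-Glo 30 min RT.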

Test [19] addresses Androgen receptor (Homo sapiens) (UniProt P10275). Briefly: qHTS assay to identify small molecule agonists of the androgen receptor (AR) signaling pathway in the presence of an antagonist (AID 1259381; calls by dose curve; further: nearly all actives have a fitted effect of over 15% in size). The essentials:
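Agonist-mode confirmation run against 3.0 uM final nilutamide: compounds titrated at 15 concentrations onto MDA-kb2 MMTV-luciferase reporter cells. Luminescence measured with ONE-Glo following 16 hr incubation, 37C, 0% CO2.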
On the % scale 0 is the no-effect control and ±100 the full control effect.

Progesterone receptor (Homo sapiens), sequence (P06401 whole entry, looked up): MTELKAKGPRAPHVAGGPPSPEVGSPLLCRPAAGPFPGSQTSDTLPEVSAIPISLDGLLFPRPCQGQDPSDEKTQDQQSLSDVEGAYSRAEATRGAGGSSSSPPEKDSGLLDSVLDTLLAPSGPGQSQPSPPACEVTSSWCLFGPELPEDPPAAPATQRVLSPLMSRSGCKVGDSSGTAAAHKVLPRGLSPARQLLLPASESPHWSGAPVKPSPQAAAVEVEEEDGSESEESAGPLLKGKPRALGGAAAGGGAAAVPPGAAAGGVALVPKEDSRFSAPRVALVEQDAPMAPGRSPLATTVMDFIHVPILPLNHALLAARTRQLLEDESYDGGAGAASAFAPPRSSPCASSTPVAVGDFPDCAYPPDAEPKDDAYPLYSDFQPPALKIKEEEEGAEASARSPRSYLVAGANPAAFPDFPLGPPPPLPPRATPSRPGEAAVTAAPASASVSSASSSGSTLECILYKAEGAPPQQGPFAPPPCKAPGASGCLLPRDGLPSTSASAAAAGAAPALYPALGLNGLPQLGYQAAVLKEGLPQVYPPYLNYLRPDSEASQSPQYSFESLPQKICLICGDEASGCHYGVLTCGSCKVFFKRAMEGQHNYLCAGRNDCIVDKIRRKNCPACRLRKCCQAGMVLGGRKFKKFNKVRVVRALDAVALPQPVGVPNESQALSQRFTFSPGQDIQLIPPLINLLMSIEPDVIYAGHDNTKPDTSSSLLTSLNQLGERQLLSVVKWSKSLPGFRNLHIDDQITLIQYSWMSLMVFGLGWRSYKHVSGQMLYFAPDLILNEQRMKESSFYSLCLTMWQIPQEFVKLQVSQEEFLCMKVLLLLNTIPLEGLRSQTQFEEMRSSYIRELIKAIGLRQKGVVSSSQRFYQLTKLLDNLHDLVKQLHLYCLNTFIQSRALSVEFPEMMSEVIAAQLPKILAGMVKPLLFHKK
Estrogen receptor beta (Homo sapiens), sequence (Q92731 whole entry, looked up): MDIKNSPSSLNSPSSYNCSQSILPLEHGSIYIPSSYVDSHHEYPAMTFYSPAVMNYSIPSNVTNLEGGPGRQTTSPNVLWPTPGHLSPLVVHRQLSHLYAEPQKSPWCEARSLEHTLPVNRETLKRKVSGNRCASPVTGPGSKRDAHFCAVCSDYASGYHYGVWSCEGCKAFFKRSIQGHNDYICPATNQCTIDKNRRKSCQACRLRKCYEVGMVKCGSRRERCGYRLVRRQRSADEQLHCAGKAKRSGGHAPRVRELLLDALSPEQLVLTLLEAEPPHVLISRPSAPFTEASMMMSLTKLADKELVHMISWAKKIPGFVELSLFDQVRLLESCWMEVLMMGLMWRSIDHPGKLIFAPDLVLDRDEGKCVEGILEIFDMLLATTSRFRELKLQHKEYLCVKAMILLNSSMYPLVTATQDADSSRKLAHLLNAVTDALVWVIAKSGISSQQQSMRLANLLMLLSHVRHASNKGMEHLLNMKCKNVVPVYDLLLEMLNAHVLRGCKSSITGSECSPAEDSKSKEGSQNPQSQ
Thyrotropin receptor (Homo sapiens), sequence (P16473 whole entry, looked up): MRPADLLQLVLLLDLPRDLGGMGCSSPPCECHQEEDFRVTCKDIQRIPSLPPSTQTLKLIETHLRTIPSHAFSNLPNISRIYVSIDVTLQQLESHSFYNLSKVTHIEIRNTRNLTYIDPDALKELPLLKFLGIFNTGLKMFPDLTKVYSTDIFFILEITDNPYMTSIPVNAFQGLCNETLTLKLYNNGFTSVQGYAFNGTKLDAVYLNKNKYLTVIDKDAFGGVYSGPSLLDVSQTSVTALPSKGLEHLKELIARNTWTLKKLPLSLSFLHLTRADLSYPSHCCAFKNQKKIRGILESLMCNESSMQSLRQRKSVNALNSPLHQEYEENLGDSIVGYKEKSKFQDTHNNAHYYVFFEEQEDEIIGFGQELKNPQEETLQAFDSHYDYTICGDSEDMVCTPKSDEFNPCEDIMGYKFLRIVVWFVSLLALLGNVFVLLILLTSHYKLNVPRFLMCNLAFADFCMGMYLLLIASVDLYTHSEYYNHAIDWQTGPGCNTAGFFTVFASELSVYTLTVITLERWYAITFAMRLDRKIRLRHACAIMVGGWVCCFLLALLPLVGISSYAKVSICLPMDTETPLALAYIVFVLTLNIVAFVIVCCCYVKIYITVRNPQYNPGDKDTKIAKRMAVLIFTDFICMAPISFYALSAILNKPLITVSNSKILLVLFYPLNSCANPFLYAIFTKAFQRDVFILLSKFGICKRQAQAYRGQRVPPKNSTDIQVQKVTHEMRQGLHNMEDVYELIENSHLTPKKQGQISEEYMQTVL
Androgen receptor (Homo sapiens), sequence (P10275 whole entry, looked up): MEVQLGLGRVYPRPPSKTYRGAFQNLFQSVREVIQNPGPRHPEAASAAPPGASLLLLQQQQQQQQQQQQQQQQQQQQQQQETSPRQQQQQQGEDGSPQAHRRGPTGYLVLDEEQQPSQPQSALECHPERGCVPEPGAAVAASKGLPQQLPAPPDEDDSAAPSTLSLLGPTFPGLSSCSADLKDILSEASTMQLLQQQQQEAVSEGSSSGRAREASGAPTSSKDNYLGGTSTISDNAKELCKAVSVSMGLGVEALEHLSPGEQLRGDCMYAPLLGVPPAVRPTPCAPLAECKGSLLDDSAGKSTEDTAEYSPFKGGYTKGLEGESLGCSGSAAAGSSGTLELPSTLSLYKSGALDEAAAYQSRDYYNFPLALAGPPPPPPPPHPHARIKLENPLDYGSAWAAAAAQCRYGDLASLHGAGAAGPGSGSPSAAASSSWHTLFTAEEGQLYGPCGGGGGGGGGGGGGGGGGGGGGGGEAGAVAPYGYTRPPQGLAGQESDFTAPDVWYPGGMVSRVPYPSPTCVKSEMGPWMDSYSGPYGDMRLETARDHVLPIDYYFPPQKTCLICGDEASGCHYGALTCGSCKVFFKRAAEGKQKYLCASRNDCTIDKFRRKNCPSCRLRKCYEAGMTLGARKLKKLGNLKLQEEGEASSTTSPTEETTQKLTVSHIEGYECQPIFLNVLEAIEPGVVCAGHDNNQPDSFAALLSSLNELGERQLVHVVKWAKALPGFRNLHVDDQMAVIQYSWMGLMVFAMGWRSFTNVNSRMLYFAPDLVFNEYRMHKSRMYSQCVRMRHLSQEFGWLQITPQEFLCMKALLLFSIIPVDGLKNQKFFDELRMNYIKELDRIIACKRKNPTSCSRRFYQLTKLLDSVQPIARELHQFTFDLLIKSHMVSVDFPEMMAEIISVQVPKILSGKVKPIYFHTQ

`Nc1nc(-c2ccc([N+](=O)[O-])cc2)cs1`: the Potency result in [1], in test [2], in [3], in [4], in [5] and in test [6] was “inactive” each time. In addition, the Potency entry in [7], in test [8], in test [9], in [10], in test [11] and in test [13] was “inactive” in each case. Further, the outcome in test [12] and in [14] was inactive.

On to `O=P(O)(O)Oc1ccccc1`, for which the Potency entry in test [1], in test [2], in [3], in test [4], in test [5] and in [15] was “inactive” throughout. Besides, the Potency result in test [7], in [9], in test [16], in [17], in test [10] and in [11] was “inactive” each time. The Potency entry in test [18] and in test [13] was “inactive” in each case. For the same molecule, the molecule was called inactive in test [12] and in test [14].

With `CCCCCc1ccco1`, the Potency result in [1], in test [2], in [4], in test [6], in test [7] and in test [8] was “inactive” throughout. In addition, the Potency result in test [9], in test [16], in test [17], in test [10] and in test [13] was “inactive” each time. In addition, the Potency in [3] is 25.1 µM (active). The result in [12] and in test [14] was inactive.

Take `CC1=CC[C@@H]2C[C@H]1C2(C)C`: in test [1], the activity change is 0.102% [at 18.9 µM, hits give high values]. Besides, the activation in [2] is -1.23% [at 19 µM]; in test [15] it was -0.899% [at 19 µM]; in test [16], 3.56% [at 19 µM]; in test [13] it was 0.129% [at 15.8 µM]. In addition, the activity, negative = inhibition was -3.84% [at 19 µM] in test [3] and 3.09% [at 10.5 µM] in test [14]. The activity change, negative = cytotoxicity in test [4] is 0.221% [at 19 µM]; in [6], 4.03% [at 19 µM]; in test [9], 3.72% [at 19 µM]; in test [10], 0.83% [at 18.9 µM]; in test [11] it was -14.1% [at 19 µM]; in test [18], 7.86% [at 15.8 µM]. In addition, the cAMP activity change in test [7] is -1.96% [at 18.9 µM, hits give high values]. For the same molecule, the activity change, negative = inhibition in test [8] is 8.95% [at 19 µM]; in [17], 6.78% [at 18.9 µM]. For the same molecule, the viability change, negative = cytotoxic in test [12] was 2.23% [at 15.8 µM].

As for `O=C(O)CCCc1c[nH]c2ccccc12`, the Potency result in test [1], in [2], in test [3], in test [4], in [5] and in test [6] was “inactive” in each case. For the same molecule, the Potency result in [7], in test [9], in [16], in test [17], in test [10] and in test [11] was “inactive” each time. Moreover, in test [18], the Potency result is “inactive”. Moreover, the molecule was called inactive in [12] and in [14].

As for `CNC1CCCN(c2c(F)cc3c(=O)c(C(=O)O)cn(C4CC4)c3c2OC)C1` (stereo not given), the Potency entry in [1], in [2], in test [3], in test [5], in test [6] and in test [15] was “inactive” throughout. The Potency result in [7], in test [8], in [9], in [16], in test [17] and in test [10] was “inactive” throughout. The Potency result in test [18] and in test [13] was “inactive” in each case. For the same molecule, the outcome in test [12] was inactive.

Regarding `O=[N+]([O-])C1(Br)COCOC1`, the Potency result in test [1], in [2], in test [3], in test [4], in test [7] and in test [9] was “inactive” in each case. The Potency entry in test [16], in test [17], in test [10], in test [11] and in test [13] was “inactive” in each case. In addition, the outcome in test [12] and in test [14] was inactive.

Consider `CCCCCCCCCCCCCC(=O)OCC(O)CO` (stereo not given), for which the Potency entry in test [1], in test [2], in test [3], in test [5], in [19] and in [6] was “inactive” each time. Besides, the Potency result in [7], in [8], in [9], in test [16], in test [17] and in test [10] was “inactive” each time. Also, the Potency entry in test [11], in test [18] and in [13] was “inactive” throughout. Besides, the molecule was classed as inactive in test [12].

(Values after PubChem BioAssay (Tox21).)
